SMILES strings stand for the structures.

In one assay the target is Bromodomain-containing protein 4 (Homo sapiens) (UniProt O60885). The conditions noted are these: Compound concentration 20.0 uM, Protein concentration 2.0 uM, Result type QC Liability.
In the case of `O=C(NCCCN1CCOC1=O)c1cnc(NCc2cc(Br)ccc2Br)nc1NC1CCCC1`, the ΔTm was 0 c.

For `CN(C)C(=O)c1ccc(-c2cc(C(=O)N[C@@H]3CCc4ccccc43)no2)cc1O`, the ΔTm is -0.51 c.

As to `CS(=O)(=O)N1CCCC(NC(=O)[C@H](CCC2CCCCC2)NC(=O)c2ccc(CNC(=O)c3cnc4ccccn34)cc2)C1` (stereo partly drawn), the ΔTm turned out to be 0.345 c.

Take `CN(c1ncccc1CNc1ccnc(-c2nc3c(F)c(Cl)ccc3[nH]2)n1)S(C)(=O)=O`: the ΔTm was -0.76 c.

Another assay concerns the target T1, Transcription intermediary factor 1-alpha (Homo sapiens) (UniProt O15164).
T1 sequence (whole entry): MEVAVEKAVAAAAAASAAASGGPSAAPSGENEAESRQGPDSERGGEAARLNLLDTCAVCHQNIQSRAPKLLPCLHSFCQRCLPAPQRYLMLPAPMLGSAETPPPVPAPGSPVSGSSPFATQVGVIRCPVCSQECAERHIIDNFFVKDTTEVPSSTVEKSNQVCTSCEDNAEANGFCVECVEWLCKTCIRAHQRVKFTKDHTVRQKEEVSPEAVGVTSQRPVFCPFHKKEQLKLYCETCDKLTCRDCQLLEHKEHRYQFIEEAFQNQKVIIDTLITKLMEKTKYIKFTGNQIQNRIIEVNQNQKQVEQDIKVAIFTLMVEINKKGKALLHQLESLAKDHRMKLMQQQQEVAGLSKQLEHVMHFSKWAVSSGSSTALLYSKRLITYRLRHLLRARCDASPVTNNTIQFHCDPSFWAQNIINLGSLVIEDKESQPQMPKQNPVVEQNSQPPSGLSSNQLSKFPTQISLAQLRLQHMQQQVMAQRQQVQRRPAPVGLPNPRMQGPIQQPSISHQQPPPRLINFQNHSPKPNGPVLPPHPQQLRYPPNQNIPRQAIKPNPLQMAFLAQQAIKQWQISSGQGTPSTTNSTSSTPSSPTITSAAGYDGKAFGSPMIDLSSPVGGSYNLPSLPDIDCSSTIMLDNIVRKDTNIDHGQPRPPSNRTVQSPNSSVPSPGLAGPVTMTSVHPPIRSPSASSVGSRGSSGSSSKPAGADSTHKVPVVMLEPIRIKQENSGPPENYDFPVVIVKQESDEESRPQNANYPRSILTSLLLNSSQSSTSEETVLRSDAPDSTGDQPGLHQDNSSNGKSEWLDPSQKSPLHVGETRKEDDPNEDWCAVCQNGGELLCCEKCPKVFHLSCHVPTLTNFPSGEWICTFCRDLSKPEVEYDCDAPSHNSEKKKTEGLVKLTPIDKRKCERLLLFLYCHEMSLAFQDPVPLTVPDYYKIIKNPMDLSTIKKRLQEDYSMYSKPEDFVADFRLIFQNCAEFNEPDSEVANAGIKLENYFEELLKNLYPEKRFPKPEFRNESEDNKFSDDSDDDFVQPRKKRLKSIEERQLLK
The following applies: Compound concentration 20.0 uM, Protein concentration 2.0 uM, Result type QC Liability.
In the case of `O=C(NCCCN1CCOC1=O)c1cnc(NCc2cc(Br)ccc2Br)nc1NC1CCCC1`, the ΔTm was 0 c.

On to `CN(C)C(=O)c1ccc(-c2cc(C(=O)N[C@@H]3CCc4ccccc43)no2)cc1O`, for which the ΔTm is -0.594 c.

In the case of `CS(=O)(=O)N1CCCC(NC(=O)[C@H](CCC2CCCCC2)NC(=O)c2ccc(CNC(=O)c3cnc4ccccn34)cc2)C1` (stereo partly drawn), the ΔTm turned out to be 0.0818 c.

As to `CN(c1ncccc1CNc1ccnc(-c2nc3c(F)c(Cl)ccc3[nH]2)n1)S(C)(=O)=O`, the ΔTm was -0.07 c.

The values above are taken from ChEMBL document CHEMBL5058541.
